Experimental data: PubChem BioAssay

Target: Tumor necrosis factor receptor superfamily member 10B (Homo sapiens) (UniProt O14763)
Experiment: viability loss of caspase-8 NB7 cells with TRAIL – with/without TRAIL, luminescence panel, confirmation (AID 651596)
Settings: NB7 neuroblastoma + caspase-8, TRAIL sensitization, NB7 Caspase-8, with TRAIL, mean of runs, at 10 µM, stronger effect = higher value

Tumor necrosis factor receptor superfamily member 10B (Homo sapiens), sequence (O14763 whole entry, looked up): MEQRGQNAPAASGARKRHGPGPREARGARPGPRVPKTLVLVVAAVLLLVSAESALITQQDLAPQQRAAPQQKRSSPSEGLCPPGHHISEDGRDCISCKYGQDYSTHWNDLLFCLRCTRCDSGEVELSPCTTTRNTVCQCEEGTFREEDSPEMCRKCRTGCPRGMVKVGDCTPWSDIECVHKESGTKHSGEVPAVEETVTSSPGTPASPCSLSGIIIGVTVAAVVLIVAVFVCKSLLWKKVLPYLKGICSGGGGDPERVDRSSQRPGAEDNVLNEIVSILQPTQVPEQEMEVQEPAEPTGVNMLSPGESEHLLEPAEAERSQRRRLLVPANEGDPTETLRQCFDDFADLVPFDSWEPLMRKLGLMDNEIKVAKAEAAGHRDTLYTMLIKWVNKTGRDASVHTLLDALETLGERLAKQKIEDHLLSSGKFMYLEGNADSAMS

Row | Structure (SMILES) | activity [%]
1 | Cc1ccn2cc(-c3cccc(NC(=O)CCC(=O)O)c3)nc2c1 | 70.5
2 | O=C(CCl)N1CCN(S(=O)(=O)c2ccc3ccccc3c2)CC1 | 94.9
3 | O=c1c2[nH]c3ccc(F)cc3c2ncn1C1CCCCC1 | 59.1
4 | Cc1ccc(NC(=S)c2nc3ccccc3[nH]2)cc1 | 74.3
5 | Cc1cc(C(=O)Nc2sc3c(c2C#N)CCCC3)no1 | 53
6 | CCC(=O)Nc1cc2nn(-c3ccccc3)nc2cc1Cl | 67.5
7 | N#Cc1c(C#N)c(SSc2c(C#N)c(C#N)c(N)n2-c2ccccc2)n(-c2ccccc2)c1N | -0.075
8 | Cc1cc(C)cc(NC(=O)/C(C#N)=C/c2cn(CC(=O)NCc3ccco3)c3ccccc23)c1 | 62.1
9 | Cc1nc(-c2ccc(C(=O)Nc3cccc(F)c3)cc2)cs1 | 76.6
10 | O=C(/C=C/Nc1ccccc1F)c1ccc(Br)cc1 | 62.2
11 | Cc1cccc2sc(NNC(=O)c3ccc(S(=O)(=O)N4CC(C)CC(C)C4)cc3)nc12 (stereo not drawn) | 55.6
12 | O=C(Nc1ccc(Cl)cc1)/C(=C/c1cccc(O)c1)c1nc2ccccc2s1 | 95.7
13 | O=Nc1c2cc(-c3ccccc3)[nH]nc-2c2ccccc12 | 78.8
14 | CCOC(=O)CSc1nc(-c2ccncc2)ccc1C#N | 55.8
15 | O=C(Cn1ncc(Cl)c(Cl)c1=O)NC(=O)NC1CCCCC1 | 99.3
16 | CN(CCO)c1cc(Sc2nc3ccccc3s2)c2nonc2c1[N+](=O)[O-] | 18.5
17 | COc1ccc(C(=O)Nc2cccc(/C=C/c3nc4ccccc4c(=O)[nH]3)c2)cc1 | 73.5
18 | O=C(Nc1ccc2nc(-c3ccco3)[nH]c2c1)c1cccs1 | 72.4
